Assay results: PubChem BioAssay; in the data active = activity above about 50%; inactive = the rest

Experiments:
[1] = biological target: Tumor necrosis factor receptor superfamily member 10B (Homo sapiens) (UniProt O14763); experiment: caspase-8 TRAIL sensitization, hit retest, confirmation, cell-based, NB7+caspase-8, with/without TRAIL, luminescence panel (AID 651596); settings: NB7 neuroblastoma + caspase-8, TRAIL sensitization, luminescence viability, with TRAIL, mean of runs, at 10 µM, stronger effect = higher value
[2] = as above; settings: NB7 neuroblastoma + caspase-8, without TRAIL, luminescence viability, without TRAIL, mean of runs, at 10 µM

Tumor necrosis factor receptor superfamily member 10B (Homo sapiens), sequence (O14763 whole entry, looked up): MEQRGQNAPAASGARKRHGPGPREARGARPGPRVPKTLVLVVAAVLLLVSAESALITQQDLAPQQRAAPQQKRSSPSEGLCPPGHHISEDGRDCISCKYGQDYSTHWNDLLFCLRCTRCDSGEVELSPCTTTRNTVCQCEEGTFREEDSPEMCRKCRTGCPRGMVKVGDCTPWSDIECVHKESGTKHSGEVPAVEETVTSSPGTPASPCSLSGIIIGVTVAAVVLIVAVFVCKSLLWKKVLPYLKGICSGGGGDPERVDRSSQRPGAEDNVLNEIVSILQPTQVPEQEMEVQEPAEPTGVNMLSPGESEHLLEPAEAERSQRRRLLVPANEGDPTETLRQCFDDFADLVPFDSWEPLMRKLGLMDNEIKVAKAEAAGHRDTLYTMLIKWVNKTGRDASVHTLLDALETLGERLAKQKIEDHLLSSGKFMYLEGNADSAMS

c1ccc(CNc2nc(NCC3CC3)nc3cc(-c4ccccc4)sc23)cc1
activity [1]: 15.9%
activity [2]: 16.7%

CC1(C)N=C(N)N=C(N)N1c1ccc(OCC(=O)N2CCOCC2)cc1
activity [1]: 62.7%
activity [2]: 87.2%

COCCNC(=O)c1c[nH]c2ccc(S(=O)(=O)N3CCc4ccccc43)cc2c1=O
activity [1]: 74.2%
activity [2]: 82.7%

O=C(Nc1ccc(O)cc1)c1ccc(NC(=O)c2cccs2)cc1
activity [1]: 85.2%
activity [2]: 84.8%

O=c1[nH]c(/C=C/c2ccccc2Cl)nc2ccccc12
activity [1]: 75.5%
activity [2]: 65.7%

Cc1ccc(-c2nc(-c3ccccn3)no2)cc1[N+](=O)[O-]
activity [1]: 60.7%
activity [2]: 55%

COc1ccc(-c2ccc(NC(=O)c3ccco3)cc2)nn1
activity [1]: 91%
activity [2]: 89.9%

Cc1cc2ncc(-c3ncc(C(F)(F)F)cc3Cl)cn2n1
activity [1]: 45.7%
activity [2]: 41.9%

CCn1cc(Cl)c(C(=O)Nc2ccc3c(c2)OCCO3)n1
activity [1]: 39.5%
activity [2]: 34.1%

C/C(=N\NC(=O)c1ccc2c(c1)OCO2)c1ccco1
activity [1]: 53.5%
activity [2]: 57.3%

CC1(C)N=C(N)N=C(N)N1c1ccc(OCCCOc2ccccc2)c(Cl)c1
activity [1]: 59.8%
activity [2]: 64.1%

CN(C)CCCN(C(=O)/C=C/c1cccs1)c1nc2c(F)cccc2s1
activity [1]: 56.7%
activity [2]: 93%

COc1cccc(C(=O)/C=C/Nc2cccc(O)c2)c1
activity [1]: 86%
activity [2]: 71.5%

C(/C=C/c1ccccn1)=C\c1ccccc1
activity [1]: 7.58%
activity [2]: 14.6%

Cc1ccc(C(=O)Nc2nc3ccccc3c(=O)s2)cc1
activity [1]: 80.8%
activity [2]: 80%

O=C(Nc1ccc(N2CCOCC2)cc1)c1csc(COCCO)n1
activity [1]: 54.5%
activity [2]: 59.1%

Cc1onc(-c2c(F)cccc2Cl)c1C(=O)Nc1nc2ccccc2[nH]1
activity [1]: 31.9%
activity [2]: 30.2%

O=C(Nc1cccc(-c2ccc(N3CCCCC3)nn2)c1)C(F)(F)F
activity [1]: 95.2%
activity [2]: 95.2%

COc1cc(NC(=O)c2cc3cccc(OC)c3o2)cc(C(=O)Nc2cccc(C(F)(F)F)c2)c1
activity [1]: 36.8%
activity [2]: 33.5%

CCOC(=O)c1nnn2c1nc(Nc1cccc(C(F)(F)F)c1)c1ccccc12
activity [1]: 8.35%
activity [2]: 52.4%

FC(F)(F)c1cc(Cl)c2nc(-c3ccccc3)cn2c1
activity [1]: 65%
activity [2]: 76.1%

COc1cccc(/C=C2\CCc3ccccc3C2=O)c1
activity [1]: 83.4%
activity [2]: 78.5%

CCC1CCCCN1c1ccc([N+](=O)[O-])cc1/C=N/NC(=O)Cn1c2ccccc2c(=O)c2ccccc21 (configuration not stated)
activity [1]: 60.3%
activity [2]: 66.7%

CN(C(=O)c1ccccc1)c1nc2ccccc2s1
activity [1]: 84.3%
activity [2]: 72.3%

Cc1onc(-c2ccccc2Cl)c1C(=O)O/N=C(\N)c1ccccc1
activity [1]: 99%
activity [2]: 98.1%

O=c1[nH]c(/C(=N\O)c2ccccc2)no1
activity [1]: 88.8%
activity [2]: 89.6%

O=C(NC(=S)Nc1nc2ccccc2s1)c1cccs1
activity [1]: 83.1%
activity [2]: 75.6%

O=C(N/N=C/c1ccc(Br)s1)c1ccccn1
activity [1]: 44.5%
activity [2]: 46.6%

COc1cc(OC)cc(C(=O)Nc2ccc3c(c2)OCCO3)c1
activity [1]: 47.1%
activity [2]: 43.8%

COc1ccc(OC)c(NC(=O)c2nc(S(=O)(=O)Cc3ccccc3)ncc2Cl)c1
activity [1]: 97%
activity [2]: 98.9%

CC1CCC(C(C)C)C(OC(=O)Cn2c(-c3ccc(Cl)cc3)[n+](C)c3ccccc32)C1 (configuration not stated)
activity [1]: 76.7%
activity [2]: 62%

Cc1cccc(NC(=O)c2cnc3ccccn3c2=O)c1
activity [1]: 69%
activity [2]: 62.9%

CCOc1ccc(/C=N/NC(=O)c2ccccc2NC(=O)c2ccc(OC)cc2)cc1
activity [1]: 72.6%
activity [2]: 57.7%

CC(=O)c1sc(NC(=O)c2cc(=O)c3ccccc3o2)nc1C
activity [1]: 51.1%
activity [2]: 50.8%

O=C(Nc1ccc2[nH]ccc2c1)c1ccccc1
activity [1]: 81.1%
activity [2]: 75.3%

Cc1cc2[nH]c3c4ccccc4nc(C)c3c2cc1C
activity [1]: 99.5%
activity [2]: 99.8%

CN=c1scc(-c2ccccc2F)n1/N=C(\C)c1cccnc1
activity [1]: 54.9%
activity [2]: 51.2%

Cc1cc(C)cc(NS(=O)(=O)c2ccc3c(c2)c(=O)n(C)c(=O)n3C)c1
activity [1]: 79%
activity [2]: 82.2%

O=c1c2c(-c3ccccc3)csc2nc2c3ccccc3c(NCCN3CCOCC3)nn12
activity [1]: 89.5%
activity [2]: 90.1%

O=C(Nc1ccccn1)c1ccc(-c2ccccc2)cc1
activity [1]: 87.6%
activity [2]: 88.4%

COC(=O)c1cccc(NC(=O)c2cc3ccccc3o2)c1
activity [1]: 57.4%
activity [2]: 58.6%

C/C(=N\NC(=O)c1ccc(F)cc1)c1ccccn1
activity [1]: 44.9%
activity [2]: 61.7%

Cc1ccc(C2=NN(C(=O)CCl)C(c3ccco3)C2)o1 (configuration not stated)
activity [1]: 98.5%
activity [2]: 98.2%

Brc1nc(-c2ccccc2)nc(-c2ccccc2)c1Br
activity [1]: 98.9%
activity [2]: 99.2%

Cc1ccc(-c2nc3cc(N)ccc3o2)c(C)c1
activity [1]: 61%
activity [2]: 49.5%

CCOC(=O)c1ccc(NC(=O)c2nc[nH]c2C(=O)NCCNC(=O)c2[nH]cnc2C(=O)Nc2ccc(C(=O)OCC)cc2)cc1
activity [1]: 99.4%
activity [2]: 99.5%

N#Cc1ccccc1NC(=O)COC(=O)/C=C/c1cn(-c2ccccc2)nc1-c1ccc(Cl)cc1
activity [1]: 39.5%
activity [2]: 80.4%

COc1ccc(NC(=O)c2cccc3c2C(=O)c2ccc(-c4ccc(F)cc4OCc4ccccc4)cc2S3(=O)=O)cc1
activity [1]: 20.6%
activity [2]: 31.4%

O=C1C(=Cc2ccc(F)cc2)CCc2ccccc21
activity [1]: 82.8%
activity [2]: 76.7%

O=C1CCC(=O)N1c1ccc(-c2nc3ccccc3s2)cc1
activity [1]: 76.8%
activity [2]: 41%

Cc1ccc(NC(=O)N2CCc3ccccc32)cc1C
activity [1]: 71.9%
activity [2]: 66.1%

Clc1ccccc1-c1nnc(-c2ccc3c(c2)OCO3)o1
activity [1]: 53.9%
activity [2]: 50.7%

CC(=O)Oc1ccc(/C=N\NC(=O)c2cc3c(ccc4ccccc43)o2)cc1
activity [1]: 64.6%
activity [2]: 67.7%

CCOc1ccc(-c2nc(-c3cccnc3)no2)cc1
activity [1]: 53.3%
activity [2]: 51.5%

O=C(Nc1ccc2ccccc2c1)c1ccc(Cl)cc1Cl
activity [1]: 63.9%
activity [2]: 60.5%

CN(C)S(=O)(=O)c1ccc(-c2cn3ccccc3n2)cc1
activity [1]: 66.2%
activity [2]: 73.5%

CCOc1ncccc1C(=O)OCC(=O)Nc1ccc(-c2nc3ccc(C)cc3s2)cc1
activity [1]: 60.9%
activity [2]: 67%

C/C(=N\NC(=O)c1ccc(Cl)cc1)c1ccccn1
activity [1]: 32.2%
activity [2]: 51%

Cn1c(N)c(C(=O)COC(=O)c2cc(S(=O)(=O)N3CCOCC3)ccc2F)c(=O)n(C)c1=O
activity [1]: 90.6%
activity [2]: 93.8%

CC(C)(C)c1ccc(-c2nc3cc(N)ccc3o2)cc1
activity [1]: 81.9%
activity [2]: 80.5%

COc1cccc2sc(N(CCCN(C)C)C(=O)c3ccc(S(=O)(=O)N4CCc5ccccc5C4)cc3)nc12
activity [1]: 56.8%
activity [2]: 79%

O=C(NCc1ccccc1)c1c(Cl)nc(Cl)c(Cl)c1Cl
activity [1]: 99.8%
activity [2]: 99.9%

Cc1nn(Cc2ccc(Cl)cc2Cl)c(C)c1NC(=O)CCl
activity [1]: 95.8%
activity [2]: 97.8%

CCOc1ccc(Nc2nc(N)nc(CCl)n2)cc1
activity [1]: 99.5%
activity [2]: 99.3%

Cc1ccc(-c2nc3ccccc3[nH]2)s1
activity [1]: 58.9%
activity [2]: 58.2%

COc1cc2c3nnc(-c4ccc(F)cc4)c-3cn(Cc3ccccc3)c2cc1OC
activity [1]: 40.5%
activity [2]: 57.5%

CCn1nnc(NC(=O)c2ccc(C(C)(C)C)cc2)n1
activity [1]: 69.1%
activity [2]: 75.2%

Cc1ccc2cc(NC(=O)c3ccccc3)ccc2n1
activity [1]: 55%
activity [2]: 43.6%

C=CCn1c(C)cc(C(=O)CN2C(=O)c3ccccc3C2=O)c1C
activity [1]: 60.2%
activity [2]: 57.3%

Cc1ccc(O)c(-c2cc(-c3ccc(F)cc3)no2)c1
activity [1]: 71.2%
activity [2]: 57.8%

Cc1cccc(-c2noc(-c3ccc4c(c3)OCO4)n2)c1
activity [1]: 64.6%
activity [2]: 60.1%

CC(=O)c1cc(F)ccc1OCC(=O)Nc1ccc2c(c1)OCO2
activity [1]: 72.3%
activity [2]: 68.3%

COc1ccccc1/C=C/C1(C(=O)NC2CCCC2)CC(=O)N1c1ccc(F)cc1 (configuration not stated)
activity [1]: 98%
activity [2]: 98.1%

Cc1cccc(NC(=S)NC(=O)c2oc3ccccc3c2C)n1
activity [1]: 70%
activity [2]: 60.1%

Cc1cc(C)c2c(c1)/C(=C/C(=O)c1ccc(Br)s1)C(=O)N2
activity [1]: 91.8%
activity [2]: 98%

Cc1cc(Cl)n2c(nc3cc(F)c(F)cc32)c1C#N
activity [1]: 91.7%
activity [2]: 99.3%

Cc1ccc(NC(=O)c2ccc(C)cc2)cc1
activity [1]: 64.9%
activity [2]: 63.8%

O=C1CC(c2ccc3c(c2)OCCO3)Oc2ccc([N+](=O)[O-])cc21 (configuration not stated)
activity [1]: 56.3%
activity [2]: 55.9%

CC(C)(C)c1ccc(C(=O)Nc2cnccn2)cc1
activity [1]: 78.5%
activity [2]: 82.2%

Cc1ccc(CSc2nc3ccncc3[nH]2)cc1
activity [1]: 98.5%
activity [2]: 99.2%

c1ccc(-c2ccc(-c3cn4c(n3)CCC4)cc2)cc1
activity [1]: 62.8%
activity [2]: 67.6%

CCOC(=O)N1CCN(C(=O)c2ccc(Cn3c(=S)[nH]c4ccc(Br)cc4c3=O)cc2)CC1
activity [1]: 73.5%
activity [2]: 58.9%

CCc1nc(N)nc(N)c1-c1ccc(NCCN)c([N+](=O)[O-])c1
activity [1]: 80.7%
activity [2]: 81.5%

Cc1nc(NCC2CCCO2)nc2c1C(=O)CC(C)C2 (configuration not stated)
activity [1]: 33%
activity [2]: 40.6%

O=C(/C=C/[C@H]1O[C@@H](n2cnc3c(NC(=O)c4ccccc4)ncnc32)[C@H](O)[C@@H]1O)NCC1CCCO1 (some centres not stated)
activity [1]: -2.52%
activity [2]: -37%

O=C(NN=Cc1ccc2c(c1)CCN2)c1cccs1
activity [1]: 47.9%
activity [2]: 57.8%

Cc1cccc(NS(=O)(=O)c2ccc3c(c2)Cc2cc(S(=O)(=O)Nc4cccc(C)c4C)ccc2-3)c1C
activity [1]: 72.1%
activity [2]: 77.5%

Oc1cc(NCc2ccc(F)cc2)cc2cccnc12
activity [1]: 36.8%
activity [2]: 33.5%

Cc1ccccc1-c1nnc(-c2cccc3ccccc23)o1
activity [1]: 47%
activity [2]: 32.4%

Cc1cccc(/C=N/Nc2nncc3ccccc23)c1
activity [1]: 80.9%
activity [2]: 69.2%

O=C(Nc1ccccn1)c1ccc2c(=O)n3c(nc2c1)CCCCC3
activity [1]: 50.4%
activity [2]: 62.5%

c1ccc(/N=C2\N=C(Nc3ccccn3)c3ccccc32)nc1
activity [1]: 40%
activity [2]: 48.8%

CCCCCCCCOC(=O)c1cc([N+](=O)[O-])c(Sc2ncnc3nc[nH]c23)c([N+](=O)[O-])c1
activity [1]: 64.1%
activity [2]: 62%

COc1ccc(/C=C2\Oc3ccccc3C2=O)cc1
activity [1]: 76.7%
activity [2]: 74.3%

Cc1cccc(C)c1NC(=O)C1CCN(S(C)(=O)=O)CC1
activity [1]: 0.425%
activity [2]: -3.45%

O=C(COC(=O)c1n[nH]c2ccccc12)NC(=O)NC12CC3CC(CC(C3)C1)C2
activity [1]: 51.5%
activity [2]: 57%
